# Measurements: the supplement of paper PMC8728848
# Many of the other results were omitted from the sample, so the strongest signals are more common in it than they were.
# B1: Awp3 (Candida glabrata), B4UN32 (protein)
# chain: MISFVTLLAILGLLSISWADQTVRSVAGDQRVTDPVIVGDNSILDYYGGSNYDFSNNFEIGRGTLYIGKESYFSSFQSAPTDVPNSFHLLIKNTNNLQNNGQFIIENIKRHANQCSNSSIQVFPINFQNDGEFEIISGGVEGRCCLPTSVIAPQNFLNNGKFYYKVLTDTGSIYSGSCMQNVDIGASTTTTVNNNLWEFTGSINAQINGAVSGAAQINLDGSNMFVNANTFSGQVVNLINGGSFLQTSDPLSNIVVINGLGTSDTGVTSIAVKGKGKSFTYNPSSGIVKLTTVEGKTYAYQIGCGYNTKKFITNNDSGASYESADNFFVLTYSEPYSPQTCQLENSSIFSSNFISTSTSSSSSSSSASSLPSSMSSSLPSSLSSSLSSSLSSSMSSSMSSLFIIPPPYTTTRSSGSSIIDTEIVSFYSTTDSPGHTITGTTTTTLYGPHTHSSVSTPSSSSESSTTSNSSIESSSLPHTSVSSTPESSITPSSNTISSSPTSDFSSVQSSSIMESSSVVASSSVINSSSIVDSSSSSASSLPSSMSSSLSSSMSSSLPSSMSSSLSSSLSSSLSSSMSSSMSSLFIIPPPYTTTRSSGSSIIDTEIVSFYSTTDSPGHTITGTTTTTLYGPHTHSSVSTPSSSSESSTTSNSSIESSSLPHTSVSSTPESSITPSSNTISSSPTSDFSSVQSSSIMESSSVVASSSVINSSSIVDSSSSSASSLPSSMPSSLPSSMSSSLSSSMSSSLSSSLSSSLSSSMSSSMSSLFIIPPPYTTTRSSGSSIIDTEIVSFYSTTDSPGHTITGTTTTTLYGPHTHSSVSTPSSSSESSTTSNSSIESSSLPHTSVSSTPESSITPSSNTISSSPTSDFSSVQSSSIMESSSVVASSSATQSSSVINSSSIVDSSSSSASSLPSSMPSSLPSSLSSSLSSSLSSSMSSSMSSLFIIPPPYTTTRSSGSSIIDTEIVSFYSTTDSPGHTITGTTTTTLYESSIYSSSSSTIQESELSNTSRTTMTSNSSVSISSTSSRSSFSNTKSSTIVISQSASLPDSKTDIILSTSSNIGYSSRSLLSDLGTSISDSDIHHSVLHSTESYSSNESGTNPFTSIASLSNFIPESSSHTSTALGSENSVISSDILTTMSHPVATNSGDKPTTPKRSEQVSTTMTSSGPTPDTSSFDTDGMSAYSRPEFTTNSLEVNKSSTSQLGNNKQTFSNLQLESTRPHSENEVDNNTRLLQSIQQSSTYGTNNVNPLSPTGSISIPLTEDGQGDNNNWNSPATNDLCTQISFNLTATTITVTDRITITDSIHDISSEVITSYIYQTIVDQKTVTQTVDGKSLANKMSSIPKPSSRSLIQPQPPVAIELQEGAASTSRVSLVSLFISIILVLL
# What was measured:
# Test in all cases: glycan array binding signal (z-score within array); higher = stronger binding
# Settings in all cases: glycan notation: IUPAC condensed, linker removed
# [1] = molecular target: GalNAc(b1-3)Gal(a1-4)Gal(b1-4)GlcNAc
# Summary of the method: (§1)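 From the Consortium for Functional Glycomics database, 3228 arrays were curated, keeping only those whose protein sequence was available. Binding is given as a within-array Z-score averaged across arrays sharing a protein sequence and across linkers. Negative Z-scores can be read as non-binding.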
# GalNAc3S(b1-4)GlcNAc = molecular target: GalNAc3S(b1-4)GlcNAc
# Summary of the method: as §1
# [2] = molecular target: GlcNAc(a1-4)Gal(b1-4)GlcNAc(b1-3)Gal(b1-4)Glc
# Summary of the method: as §1
# [3] = molecular target: GlcNAc(a1-6)Gal(b1-4)GlcNAc
# Summary of the method: as §1
# [4] = molecular target: GlcNAc(b1-2)[GlcNAc(b1-4)]Man(a1-3)[GlcNAc(b1-4)][GlcNAc(b1-2)[GlcNAc(b1-6)]Man(a1-6)]Man(b1-4)GlcNAc(b1-4)GlcNAc
# Summary of the method: as §1
# [5] = molecular target: GlcNAc(b1-3)Gal(b1-4)GlcNAc(b1-2)Man(a1-3)[GlcNAc(b1-3)Gal(b1-4)GlcNAc(b1-2)Man(a1-6)]Man(b1-4)GlcNAc(b1-4)[Fuc(a1-6)]GlcNAc
# Summary of the method: as §1
# [6] = molecular target: GlcNAc(b1-3)Gal(b1-4)GlcNAc(b1-3)Gal(b1-4)GlcNAc(b1-3)GalNAc
# Summary of the method: as §1
# Man(a1-6)Man = molecular target: Man(a1-6)Man
# Summary of the method: as §1
# Man(b1-4)GlcNAc = molecular target: Man(b1-4)GlcNAc
# Summary of the method: as §1
# Neu5Ac(a2-3)Gal = molecular target: Neu5Ac(a2-3)Gal
# Summary of the method: as §1
# [7] = molecular target: Neu5Ac(a2-3)Gal(b1-3)GalNAc(b1-4)[Neu5Ac(a2-3)]Gal(b1-4)Glc
# Summary of the method: as §1
# [8] = molecular target: Neu5Ac(a2-3)Gal(b1-3)GalNAc(b1-4)[Neu5Ac(a2-8)Neu5Ac(a2-3)]Gal(b1-4)Glc
# Summary of the method: as §1
# [9] = molecular target: Neu5Ac(a2-3)Gal(b1-3)GlcNAc(b1-2)Man(a1-3)[Neu5Ac(a2-3)Gal(b1-3)GlcNAc(b1-2)Man(a1-6)]Man(b1-4)GlcNAc(b1-4)GlcNAc
# Summary of the method: as §1
# [10] = molecular target: Neu5Ac(a2-3)Gal(b1-4)GlcNAc(b1-6)[Neu5Ac(a2-3)Gal(b1-3)]GalNAc
# Summary of the method: as §1
# [11] = molecular target: Neu5Ac(a2-3)[Neu5Ac(a2-6)]GalNAc
# Summary of the method: as §1
# [12] = molecular target: Neu5Ac(a2-6)Gal(b1-4)GlcNAc(b1-2)Man
# Summary of the method: as §1
# [13] = molecular target: Neu5Ac(a2-6)Gal(b1-4)GlcNAc(b1-2)Man(a1-6)[Man(a1-3)]Man(b1-4)GlcNAc(b1-4)GlcNAc
# Summary of the method: as §1
# [14] = molecular target: Neu5Ac(a2-6)Gal(b1-4)GlcNAc(b1-3)Gal(b1-4)GlcNAc(b1-2)Man(a1-3)[Neu5Ac(a2-6)Gal(b1-4)GlcNAc(b1-3)Gal(b1-4)GlcNAc(b1-2)Man(a1-6)]GalNAc
# Summary of the method: as §1
# [15] = molecular target: Neu5Ac(a2-6)GlcNAc(b1-4)GlcNAc
# Summary of the method: as §1
# [16] = molecular target: Neu5Ac(a2-6)GlcNAc(b1-4)GlcNAc(b1-4)GlcNAc
# Summary of the method: as §1
# [17] = molecular target: Neu5Ac(a2-8)Neu5Ac(a2-3)Gal(b1-4)GlcNAc
# Summary of the method: as §1
# [18] = molecular target: Neu5Ac(a2-8)Neu5Ac(a2-8)Neu5Ac(a2-8)Neu5Ac(a2-3)[GalNAc(b1-4)]Gal(b1-4)Glc
# Summary of the method: as §1
# [19] = molecular target: Neu5Ac9Ac(a2-3)Gal(b1-4)GlcNAc
# Summary of the method: as §1
# Neu5Gc(a2-6)GalNAc = molecular target: Neu5Gc(a2-6)GalNAc
# Summary of the method: as §1
# [20] = molecular target: Neu5Gc(a2-8)Neu5Gc(a2-3)Gal(b1-4)GlcNAc
# Summary of the method: as §1
binder,measurement,setting,value
B1,glycan array binding signal (z-score),[1],0.048
same,glycan array binding signal (z-score),GalNAc3S(b1-4)GlcNAc,3.17
same,glycan array binding signal (z-score),[2],-0.466
same,glycan array binding signal (z-score),[3],-0.59
same,glycan array binding signal (z-score),[4],-1.54
same,glycan array binding signal (z-score),[5],2.04
same,glycan array binding signal (z-score),[6],0.914
same,glycan array binding signal (z-score),Man(a1-6)Man,0.889
same,glycan array binding signal (z-score),Man(b1-4)GlcNAc,0.34
same,glycan array binding signal (z-score),Neu5Ac(a2-3)Gal,-1.36
same,glycan array binding signal (z-score),[7],-0.398
same,glycan array binding signal (z-score),[8],-0.714
same,glycan array binding signal (z-score),[9],0.813
same,glycan array binding signal (z-score),[10],-2.35
same,glycan array binding signal (z-score),[11],-0.108
same,glycan array binding signal (z-score),[12],-0.199
same,glycan array binding signal (z-score),[13],0.591
same,glycan array binding signal (z-score),[14],3.08
same,glycan array binding signal (z-score),[15],2.86
same,glycan array binding signal (z-score),[16],2.42
same,glycan array binding signal (z-score),[17],-1.76
same,glycan array binding signal (z-score),[18],1.87
same,glycan array binding signal (z-score),[19],-0.226
same,glycan array binding signal (z-score),Neu5Gc(a2-6)GalNAc,-0.186
same,glycan array binding signal (z-score),[20],0.721
